Measurements reported in the supplement of paper PMC11417369.
± gives the standard deviation of the averaged measurements. The full ranking holds about 25,000 sequences; the median of “ln(normalized median fluorescence intensity)” is about 8.6, and the highest 2% start at about 10. For the sample, the highest values were picked, then their nearest neighbours and some sequences at random.

system: PfAP2-EXP AP2 domain (GST-tagged); assay: gcPBM binding intensity (ln(normalized median fluorescence intensity)); higher = stronger DNA binding
Outline: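 DNA-binding domains from P. falciparum, fused to GST and produced in E. coli, were put on an Agilent 4 × 180k double-stranded probe array for 1 h in 1× PBS holding 1% milk, 0.2 mg/ml BSA, 0.5% salmon testes DNA and 0.03% Triton X-100. Probes were primer-extended, 36 bp long and drawn from intergenic genomic regions, with negative controls included. After Alexa488 anti-GST antibody detection and a 488 nm scan, binding intensity was set as the highest Masliner-normalised natural-log median intensity across replicate spots of either probe orientation.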

Sequence	gcPBM binding intensity (ln)
AAAACTTGTCAGAATGGACACACGAATTAAAGGCCT [CACACA_site1215]	8.79 ± 0.52
GTATGTTTGTTATGCACACAAATGCATCTTATTTCC [CACACA_site2690]	8.96 ± 0.28
CCCCCCCACAGACACACACACATACATACCACATAT [CACACA_site2306]	10.3 ± 0.014
TATAATCATATATACACACACATATATATATATATA [CACACA_site2168]	10.2 ± 0.43
TAAAATATTGTTATTACATGCAACCTTATGAAAAAT [TGCATGCA_site706]	8.94 ± 0.17
TAAAAAAATAAATATACACACATATATATATATATA [CACACA_site1089]	10.2 ± 0.29
TATATATATATATATACACACTATATAATTCAAACA [CACACA_site4712]	10.1 ± 0.33
CCTAAATAAATGGACACACACATATATATATATATA [CACACA_site1439]	10.2 ± 0.32
AGAAAAGAGAGAAAAACATGCACATGATATTATAAA [TGCATGCA_site120]	8.62 ± 0.53
AAATATTTTTTAATTGTTCACTTGGTGGATCATTAA [CACACA_negctrl_site922]	8.28 ± 0.28
TTGTTTCCTTAATATTCACACACATATATATAATAT [CACACA_site8553]	8.89 ± 0.48
TCAAAAATGAGTTACACACACACATATATATATATA [CACACA_site2229]	10.2 ± 0.47
TATAATATAAAATATGCACACATTGGAATGGGAGAA [CACACA_site3746]	8.97 ± 0.35
TTTTTTTTGTGTATTTGTACATAATATATATATATA [XGTACX_site7092]	9.68 ± 0.19
ACATCTCTTATATATTCACACACATATATATAATTA [CACACA_site8424]	8.82 ± 0.35
AAGAACAAACAAAATAGTACAATATATATATATATA [XGTACX_site4258]	10 ± 0.28
AAGTACATACATAAAACACACACATATATATATATA [CACACA_site8541]	10.2 ± 0.17
TAAAAAATAAGATATACACACATATATTTATTTATA [CACACA_site7158]	8.09 ± 0.52
AACATATACACGAACACACACACATATAAATAAATA [CACACA_site6380]	8.74 ± 0.56
TATATACTCAAACACACACACACATACACAGACATA [CACACA_site5025]	8.77 ± 0.57
ATGTATGTGTATATATGTACATAATATATATCTTTT [XGTACX_site8666]	8.65 ± 0.32
AAAATGAAATATGTTATATATATATATATATATATA [CACACA_negctrl_site1752]	9.9 ± 0.4
AATTTTAATTATATCACACATAATATATACCAAAAA [CACACA_site6011]	8.51 ± 0.38

Sequence	gcPBM binding intensity (ln)
GTAATTTTTTTCTATACACACATATATATAATATAT [CACACA_site2655]	8.74 ± 0.32
ATTTAAAAAATATATTGTACATATTTTATTATGTTT [XGTACX_site2984]	8.29 ± 0.35
CTCAACATATACGTAACACACATATATATATATATA [CACACA_site3838]	10.2 ± 0.41
ATATATATATATGTCTGTACATAAAAAATAATAAAT [XGTACX_site3122]	10 ± 0.36
TCATTTTATTTTTTCACACACACATATATATATATA [CACACA_site3333]	10.1 ± 0.33
TATATTATGACCACCACACACCTATACACATAACAT [CACACA_site7199]	8.88 ± 0.43
TATTCTAGTCTGCTTACACACATATTTATATTTATA [CACACA_site7432]	8.81 ± 0.54
GTTTCCTTAATATTCACACACATATATATAATATAT [CACACA_site1856]	8.95 ± 0.33
TTCAAATTGTTTATATGTACTTATAAAAATTGTCTG [XGTACX_site977]	8.35 ± 0.42
CTTTTTTTTTTATGCACACACAATTATACATTCCTT [CACACA_site3877]	9.08 ± 0.37
ATATTTATGAAGTTCACACATATATATATATATATA [CACACA_site5954]	10.3 ± 0.52
ATAATACGAATTTGTAGTACATTTATAATAACATGA [XGTACX_site2614]	8.37 ± 0.17
TTTTCCAGTAAATATTTTTTTATAATATTTATATAT [CACACA_negctrl_site387]	8.3 ± 0.4
ATTATATTATTTTAAAGTACACACATATATTAATAT [XGTACX_site4769]	8.63 ± 0.24
TGAACTTACTTGGACATACACACATATATATATATA [CACACA_site2977]	10.2 ± 0.27
TAAATTTAGAAACACACACACATATATATATATATA [CACACA_site847]	10.3 ± 0.4
AAATTTATAAATTAAAGTACATATTTCTTGAATATT [XGTACX_site859]	8.34 ± 0.48
AATACATACATACATACATGCATATATATATATATA [TGCATGCA_site462]	10.2 ± 0.14
TTAATACTTTTTTCTGTACACACTTGATTTACTATA [CACACA_site2799]	8.95 ± 0.44
ATATATATATATATGTGTACTTATATATTTAAAAAA [XGTACX_site1761]	10 ± 0.27
AATGTTTTTGTGAGATGTATAAATTTTATTTTATTT [XGTACX_negctrl_site413]	8.38 ± 0.38
GTTAGCTCGTTCGGAGCACACACATATATATATATA [CACACA_site8595]	10.1 ± 0.45
TATATATATAAATACACACACACACCCCAAAGCGTA [CACACA_site4211]	9.18 ± 0.46
